# A selection: hits, their analogues and other compounds. The true share with any hit is near 4.1%.
# hcDAF12 agonist: H. contortus DAF-12 activation, primary screen; activation, % at 6.8 µM; AID 652067; 370,000 tested, 1.4% active; HEK293 hcDAF-12 lit1-tk-luc reporter, luminescence; 0% DMSO, 100% Δ7-dafachronic acid;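 active = activation above the mean of all tested compounds plus 3 SD, cut at about 5.5% in these data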
# DAX1 inh-1: blocks DAX1 repression of SF-1 activated StAR promoter | inhibition, % at 6.8 µM | 370,000 tested, 1.1% active | HEK293T StAR-luciferase reporter, SF-1/DAX-1 repression relief;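 active = inhibition above the mean over all tested compounds plus 3 SD, cut at about 3.6% in these data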;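 note: higher inhibition means more luminescence from relief of DAX-1 repression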
# ssDAF-12 act: activators of S. stercoralis DAF-12 nuclear receptor; HEK293 ssDAF-12/GRIP1 lit1-tk-luc reporter, luminescence; % of 3 µM dafachronic acid response; activation, % at 6.8 µM; 370,000 tested, 1% active;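 active = activation above the mean over all tested compounds plus 3 SD, cut at about 0.9% in these data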
# DAX1 inh-2: NR0B1 (DAX1) inhibition; HEK293 Gal4-DAX1 luciferase reporter, luminescence; inhibition, % at 6.75 µM; 340,000 tested, 0.99% active; AID 504766;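 active = inhibition above the mean over all tested compounds plus 3 SD, cut at about 4.2% in these data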;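 note: inhibition shows as a rise in luminescence from relieved DAX1 repression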
# hgDAF-12 ag: agonists of H. glycines DAF-12 nuclear receptor. HEK293 GAL4-hgDAF12 UAS-luciferase reporter, agonist luminescence; normalized to butyrate control. activation, % at 6.8 µM. 370,000 tested, 1.8% active;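 active = activation above a cutoff set at the mean of all screened compounds plus 3 SD, cut at about 10% in these data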
# DAX1 inh confirm: NR0B1 (human) inhibition, confirmation. HEK293T StAR-promoter luciferase reporter, SF-1/DAX-1 repression. 2,400 tested, 87% active. shares compounds with DAX1 inh-1. inhibition, % at 6.8 µM;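 active = inhibition above the average of every tested compound plus 3 SD, cut at about 3.8% in these data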;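 note: active compounds raise luminescence by relieving repression of the StAR reporter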
# SF1 mutant ctr: counter-screen for DAX1 inhibitors: nonselective inhibitors with SF-1 AF2 mutant. shares compounds with DAX1 inh-1. HEK293 StAR-luciferase, luminescence. inhibition, % at 6.8 µM. 2,400 tested, 78% active;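 active = inhibition above the mean of all tested compounds plus 3 SD, cut at about 3% in these data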
# LXR ag: LXR-beta agonism as hcDAF-12 counter-screen. shares compounds with hcDAF12 agonist. HEK293 Gal4-LXR tk-luc reporter, luminescence, 24 h; normalized: DMSO 0%, positive control 100%. activation, % at 6.8 µM. 3,400 tested, under 10 active;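 active = mean percent activation of the reporter above a cutoff set as the average over tested compounds plus their standard deviation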
# Target sequence (P55055 whole entry, looked up, the tested form may be a part): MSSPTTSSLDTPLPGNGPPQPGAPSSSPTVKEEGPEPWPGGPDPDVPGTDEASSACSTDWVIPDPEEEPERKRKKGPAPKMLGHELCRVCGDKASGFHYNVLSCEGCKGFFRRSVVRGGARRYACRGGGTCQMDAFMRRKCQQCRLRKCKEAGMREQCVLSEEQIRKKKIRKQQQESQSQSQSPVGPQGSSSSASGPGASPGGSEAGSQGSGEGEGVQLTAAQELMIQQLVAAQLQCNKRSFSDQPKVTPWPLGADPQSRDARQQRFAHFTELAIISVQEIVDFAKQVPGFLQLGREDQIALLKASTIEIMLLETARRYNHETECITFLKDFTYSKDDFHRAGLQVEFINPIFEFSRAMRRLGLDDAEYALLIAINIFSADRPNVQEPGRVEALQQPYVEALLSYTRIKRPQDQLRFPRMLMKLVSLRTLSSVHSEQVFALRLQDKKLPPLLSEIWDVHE
# hcDAF12 ag: hcDAF-12 agonism, confirmation assay | shares compounds with hcDAF12 agonist | HEK293 hcDAF-12 lit1-tk-luc reporter, luminescence; % of Δ7-dafachronic acid response | activation, % at 6.8 µM | 3,400 tested, 61% active;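 active = mean activation across triplicate tests above the threshold derived from the earlier primary screen, cut at about 5.5% in these data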
# A number is an active result; – = inactive; · = no result given.
SMILES,hcDAF12 agonist,DAX1 inh-1,ssDAF-12 act,DAX1 inh-2,hgDAF-12 ag,DAX1 inh confirm,SF1 mutant ctr,LXR ag,hcDAF12 ag
c1ccc(Nc2nc(-c3cccs3)cs2)nc1,15,4.6,2.6,–,12,13,5.1,–,19
c1nc(NCC2CCCOC2)c2cc(-c3ccc4c(c3)OCO4)ccc2n1 (stereo unspecified),–,·,–,·,–,·,·,·,·
COc1ccc(CC(/C=C/c2ccc(F)cc2)c2ccccc2)cc1 (stereo unspecified),–,–,–,·,–,·,·,·,·
Cc1ccc(C(=O)Nc2ccc3c(c2)OCO3)cc1,20,5.6,3.3,–,13,11,6.0,–,14
N/C(=N\OC(=O)/C=C/c1ccccc1Cl)c1ccccn1,7.0,6.2,–,–,–,18,6.1,–,8.5
CC(C)c1cc(C(=O)Nc2ccc3c(c2)OCO3)no1,12,6.4,2.0,–,–,16,7.1,–,7.9
Cn1cccc1C(=O)NNC(=O)c1ccccc1Br,–,–,–,–,–,·,·,·,·
CCCc1nc2ccc(C)cn2c1Cc1ccccc1,7.2,4.6,1.3,·,–,–,3.8,–,7.3
Cc1c(NS(=O)(=O)c2cc(C(=O)OCC(=O)c3ccccc3F)ccc2Cl)c(=O)n(-c2ccccc2)n1C,–,–,–,–,–,·,·,·,·
Cc1ccc(F)cc1NC(=O)c1sc2ncn(CC(=O)N3CCN(c4ccccn4)CC3)c(=O)c2c1C,–,–,–,–,–,·,·,·,·
O=C(N[C@@H]1C[C@@H]2O[C@@H](CO)CC[C@@H]2O[C@@H]1CCc1ccc(-c2cccnc2)cc1)c1cccc(F)c1,–,–,–,·,–,·,·,·,·
CC(=O)Oc1ccc(C(=O)Nc2cc(C)ccc2NC(=O)COc2ccccc2)cc1,·,·,·,–,·,·,·,·,·
Cc1ccc(-n2c(C)nc3oc4ccccc4c(=O)c3c2=O)cc1,12,4.5,1.8,–,–,8.5,6.1,–,9.2
CCCCCN1CCCCC(NC(=O)c2ccccc2C)C1=O (stereo unspecified),–,–,–,·,–,·,·,·,·
C[C@@H]1C[C@H]2[C@@H]3C[C@H](F)C4=CC(=O)C=C[C@]4(C)[C@@]3(Cl)[C@@H](O)C[C@]2(C)[C@H]1C(=O)COC(=O)C(C)(C)C,–,–,–,–,–,·,·,·,·
Cc1ccccc1-c1cc(-c2ccccc2O)on1,22,4.8,3.4,–,22,15,12,–,20
COc1ccc2cc(-c3cc(C(=O)O)c4ccccc4n3)ccc2c1,8.8,5.2,3.0,–,13,11,3.2,–,–
C[C@H]1C2CC(OC(=O)Nc3cccc(Cl)c3)C(C2)[C@H]2CCCCN21 (stereo partly specified),–,–,–,·,–,·,·,·,·
COC(=O)C1CN(Cc2ccc(Cl)cc2)CCS(=O)(=O)N1Cc1cn(Cc2ccc(F)cc2)nn1 (stereo unspecified),–,–,–,·,–,·,·,·,·
COc1ccc(OC)c(NC(=O)Nc2ccc3c(c2)CCC3)c1,–,–,–,–,–,·,·,·,·
CCc1cc(-c2ccc3c(c2)COc2c4ccccc4nn2-3)on1,7.0,4.5,–,–,–,11,5.1,–,9.3
Cc1ccc(N/C=C/C(=O)c2cccs2)cc1,10,8.3,1.4,–,22,6.3,–,–,14
Cc1ccc2nc(-c3ccc(NC(=O)C4CCCO4)cc3)[nH]c2c1 (stereo unspecified),7.7,7.3,–,–,–,12,6.2,–,–
C[C@H](CO)N1C[C@H](C)[C@H](CN(C)C(=O)NC2CCCCC2)OCc2cnnn2CCCC1=O,–,–,–,·,–,·,·,·,·
O=C(N/N=C/c1ccc(OCC(=O)N2CCCCC2)cc1)c1ccccc1,–,–,–,–,–,·,·,·,·
SMILES,hcDAF12 agonist,DAX1 inh-1,ssDAF-12 act,DAX1 inh-2,hgDAF-12 ag,DAX1 inh confirm,SF1 mutant ctr,LXR ag,hcDAF12 ag
O=C(NC1=NCCS1)c1cc2ccccc2o1,7.0,5.3,–,–,11,11,7.2,–,6.2
COc1c(C(=O)Nc2nnc(C3CC3)s2)csc1Cl,8.1,7.0,2.1,–,–,6.2,9.1,–,9.5
Cc1cc(N/C=C/C(=O)c2cccs2)ccc1F,10,5.2,2.1,6.5,24,17,9.5,–,16
O=C(O)CC/C(=C\c1cc([N+](=O)[O-])ccc1Cl)c1nc2ccccc2s1,8.8,–,–,–,–,·,·,–,7.9
O=C(COc1ccccc1)NC1=NCCS1,–,–,–,–,–,·,·,·,·
Fc1ccc(/C=N/NC2=Nc3cccc4cccc2c34)cc1,15,5.2,2.2,–,22,10,8.4,–,11
O=C(Nc1ccc2c(c1)OCCO2)Nc1ccc2c(c1)OCO2,9.2,5.4,3.1,–,22,14,6.7,–,9.1
O=C(N/N=C/c1ccccc1Cl)c1n[nH]c2c1CCCC2,6.6,5.1,–,–,16,–,–,–,–
CC(=O)Nc1ccc(/C=N/Nc2nc3ccccc3s2)cc1,18,5.6,3.3,4.8,24,15,9.9,–,22
CCOC(=O)c1c(C)oc2c1c(CN1CCN(CCO)CC1)c(O)c1ccccc12,7.1,4.8,1.1,–,–,4.2,3.7,–,6.8
N#Cc1cccc(NCC(=O)Nc2ccc3c(c2)OCCO3)c1,7.8,5.2,1.4,–,13,11,4.1,–,7.6
COc1ccccc1NC(CC(=O)c1ccccc1)C(=O)OCC(=O)c1ccc(Br)cc1 (stereo unspecified),20,7.8,2.1,–,23,8.9,–,–,21
CCOC(=O)c1cccc(NC(=O)CN(C)S(=O)(=O)c2ccco2)c1,–,–,–,·,–,·,·,·,·
Cc1ccsc1/C=N/Nc1nc2ccccc2s1,21,7.1,5.5,–,20,16,13,–,23
COc1ccc(CCN2CCCC(CN(C)C(=O)c3ccoc3)C2)cc1 (stereo unspecified),7.2,10,–,–,13,8.8,5.5,–,–
CC(C)CNC(=O)c1ccccc1N(Cc1ccccc1)S(C)(=O)=O,–,–,–,–,–,·,·,·,·
Cc1ccc(CSc2nc3ccncc3[nH]2)cc1,11,13,1.4,–,18,16,9.6,–,10
CC(C)(O)c1[nH]c2cc(C(F)(F)F)ccc2c1C(C)(C)O,–,–,–,–,–,·,·,·,·
COc1ccc(C2=NN(S(C)(=O)=O)C(c3cccs3)C2)cc1 (stereo unspecified),–,–,–,–,–,·,·,·,·
Cc1ccc(OCc2nnc(SCC(=O)c3ccc4ccccc4c3)n2-c2ccc(Cl)cc2)cc1,–,–,–,·,–,·,·,·,·
